# From PubChem BioAssay
# TTR transcr act – TTR transcription activation, primary screen; SH-SY5Y TTR promoter Gaussia luciferase, luminescence; 100% = recombinant luciferase protein wells; activation, % at 16.7 µM; 92,000 tested, 1.3% active; AID 1117267;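 active means activation above the mean of all tested compounds plus 3 SD, cut at about 9.5% in these data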;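 further: cells exposed to compounds for one day before reading; 0% = median of all test compound wells on the plate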
# HuH7 TTR inh – HuH7 TTR transcription inhibition, counter-screen; shares compounds with TTR transcr act; HuH7 TTR promoter-Gaussia luciferase reporter, luminescence; inhibition, % at 16.7 µM; 1,100 tested, 4% active;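 active means average inhibition above the solvent-only control wells' mean plus 3 SD, cut at about 15% in these data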;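 further: 0% = cells with DMSO only and 100% = cells with inhibitor control FD; inhibitors lower well luminescence so higher value means more inhibition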
# TTR up confirm – human TTR transcription activation, confirmation; 1,100 tested, under 10 active; AID 1117280; activation, % at 16.7 µM; shares compounds with TTR transcr act; SHSY5Y TTR promoter Gaussia luciferase, luminescence; 100% = purified Lucia enzyme wells, no cells;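 active means mean activation above a set limit taken from the earlier primary screen, cut at about 11% in these data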;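 further: 0% = DMSO-treated cells and 100% = recombinant Lucia luciferase without cells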
# * = called active by the depositor. Many of the other results were omitted from the sample, so hits are more common in it than they were.
SMILES,TTR transcr act,others
Cc1cccc(NC(=O)c2cc(S(=O)(=O)N3CCCCC3)c[nH]2)c1,7,
CCOC(=O)c1cn(Cc2ccccc2)nn1,1,
COc1ccc(Cl)cc1CN1CCOCC1,0,
CC[C@@H]1CC2=C(C(=O)OC(C)(C)O2)[C@H](c2ccc(F)cc2)O1,0,
COC(=O)c1c(C)[nH]c(C(=O)COC(=O)CCc2ccc(OC)c(OC)c2)c1C,0,
O=C(COc1ccc(-n2cnnn2)cc1)Nc1ccc(F)cc1,6,
O=S1(=O)c2c(cccc2N2CCC[C@@H]2CO)O[C@H]2CCN1C2,4,
O=C(CNC(=O)c1ccc(-c2ccccc2)cc1)Nc1cccc(CO)c1,-1,
Cc1[nH]c(=O)[nH]c(=S)c1C(=O)Nc1ccc(Cl)c(Cl)c1,1,
COC(=O)CNC(=O)C1CC(=O)N(CCc2ccc(F)cc2)C1 (configuration not stated),-1,
O=C1CCC(NC(=O)Cc2ccccc2)C(=O)N1 (configuration not stated),0,
Cc1ccc(CNC(=O)c2ccc(N3CCC4(CC3)CC(c3ccccc3)=NO4)c(NC(=O)c3ccco3)c2)cc1,-1,
Cc1noc(NC(=O)c2ccc(F)cc2)c1C#N,14*,HuH7 TTR inh=-17;TTR up confirm=0
Cc1cc(SCC(=O)N/N=C/c2ccc(O)c(O)c2)c(C)cc1Br,4,
COc1ccc2[nH]c3c(N4CCc5ccccc5C4)ncnc3c2c1,-6,
Cc1ccc(NC(=O)c2ccccc2NS(=O)(=O)c2ccc(F)cc2)cc1S(=O)(=O)N1CCCCC1,-5,
CCCC/C=C1/[C@H](c2ccccc2)N(C)C2=N[C@@H](c3ccccc3)CC(=O)N21,1,
CCCCCCNC(=O)CCNC(=O)c1cc(OC)c(OC)c(OC)c1,-1,
COc1ccc(C(O)c2nc(-c3ccccc3OC)cs2)cc1 (configuration not stated),0,
COc1ccc(CN(C)C[C@H]2OCc3cnnn3CCCC(=O)N([C@H](C)CO)C[C@@H]2C)cc1,0,
C[C@@H]1CN([C@@H](C)CO)C(=O)CCCn2cc(nn2)CO[C@H]1CN(C)C(=O)Nc1ccc(F)cc1,2,
Cn1ccc2c(-c3ccc(C(C)(C)C)cc3)cc3c(c21)C1CCC3C1 (configuration not stated),-1,
Cc1ccc(NS(=O)(=O)c2ccc(Cl)nc2)c(C)c1,5,
Clc1ccccc1OCCCCN1CCCCC1,-1,
C[C@H](NC(=O)[C@H]1N2C(=O)c3ccccc3C2SC1(C)C)C(=O)NCC1CCCO1 (some centres not stated),1,
SMILES,TTR transcr act,others
CCn1c(CN2CCOCC2)nnc1SCC(=O)Nc1cccc(C)c1,21*,HuH7 TTR inh=-17;TTR up confirm=-1
Cc1cc([N+](=O)[O-])nn1CCCC(=O)NCc1ccccc1,-1,
Cc1cccc(NS(=O)(=O)c2cc(C(=O)N3CCCC3)ccc2Cl)c1,10*,HuH7 TTR inh=-10;TTR up confirm=0
CC(=O)N(C)c1ccc(NC(=O)COc2ccc(Br)cc2C)cc1,-1,
CCCCNC(=O)C[C@@H]1C(=O)N(CCc2ccc(Cl)cc2)C2=CCCCC[C@]21C(=O)OC,1,
COc1cc(C(=S)N2CCCC2)ccc1O,1,
Cn1c(=O)cc(SCC(=O)NCC2CCCO2)c2ccccc21 (configuration not stated),3,
O=C/C(=C\Nc1ccccn1)c1nc2ccccc2o1,11*,HuH7 TTR inh=25*;TTR up confirm=-1
O=C(c1cccs1)n1ccc2ccc(-c3ccc4ccn(Cc5ccccc5)c4c3)cc21,-1,
Cn1nnnc1SC1CC(=O)N(c2ccccc2)C1=O (configuration not stated),1,
CC(C)(C)SCCNC(=O)Nc1ccccc1,0,
C=CC[C@@H](CC(=O)N[C@H](CO)Cc1ccccc1)C(=O)N[C@@H](COC(=O)[C@@H](CC=C)Cc1ccc(F)cc1)Cc1ccccc1,4,
Cc1cccn2cc(-c3ccc(S(=O)(=O)N4CCOCC4)cc3)nc12,0,
CCN1C(=O)[C@H]2[C@@H](c3ccc(C)cc3)N[C@]3(CCCN(CCC(C)C)C3=O)[C@H]2C1=O,20*,HuH7 TTR inh=-5;TTR up confirm=0
CCCn1c(=O)c(C(=O)NCc2ccccc2)c(O)c2ccccc21,-1,
Cc1cc(CN2C(=O)c3ccccc3C2=O)on1,15*,HuH7 TTR inh=-7;TTR up confirm=0
COc1ccc(C2=NS(=O)(=O)N(C)C(C(=O)NCc3ccc(F)cc3)=C2)cc1OC,-2,
CCc1noc(C)c1C(=O)N1CCN(S(=O)(=O)c2ccc(Br)cc2)CC1,1,
Cc1cccc(N(C(=O)Cn2nnc3ccccc32)C(C(=O)NCc2ccco2)c2ccncc2)c1C (configuration not stated),1,
O=C(Nc1ccc2ccccc2c1)[C@@H]1C[C@H]1[C@@H](NP(=O)(c1ccccc1)c1ccccc1)c1ccccc1,0,
CCN1C(=O)[C@@H]2[C@@H](c3ccc(SC4CCCCC4)cc3)N3CCC[C@@]3(C(=O)OC)[C@@H]2C1=O,11*,HuH7 TTR inh=-4;TTR up confirm=0
CCOC(=O)C1CCN(C(=O)COc2ccc3c(c2)OCO3)CC1,0,
C[C@H](CO)N1C[C@H](C)[C@@H](CN(C)C(=O)c2ccc(F)cc2)Oc2cc(Br)ccc2S1(=O)=O,1,
CCn1c(C)nc2cc(C(=O)N/N=C/c3ccc(OC)c(O)c3)ccc21,-1,
C[C@@H]1C(=O)O[C@@H]2CC34[C@H]5C[C@@H](C(C)(C)C)C36[C@H](OC(=O)[C@@H]6O)OC4(C(=O)O5)[C@@]12O (some centres not stated),23*,HuH7 TTR inh=-7;TTR up confirm=2
SMILES,TTR transcr act,others
Clc1ccc2nc(CNc3nc(N4CCOCC4)nc4c3ncn4-c3ccsc3)[nH]c2c1,9,
COc1ccc(C(=O)NCCCc2ccccc2)cc1,-1,
Cc1ccc(OCC(=O)NC(=S)Nc2cccc(NC(=O)c3ccccc3)c2)cc1,-1,
O=C(CCl)c1cc2c3c(c1)CC(=O)N3CCC2,11*,HuH7 TTR inh=75*;TTR up confirm=-4
CCC(CO)Nc1ccn2nc(-c3ccccc3)cc2n1 (configuration not stated),26*,HuH7 TTR inh=-2;TTR up confirm=0
O[C@H]1C[C@H](c2ccccc2)N(CC2CCCCC2)C[C@@H]1n1cc(-c2ccc(F)cc2)nn1,2,
C=CS(=O)(=O)N(C(=C)C(=O)OC)S(C)(=O)=O,-1,
Cn1cnnc1SCC(=O)Nc1ccccc1,0,
O=C(CNC(=O)c1[nH]cnc1C(=O)NC(c1ccccc1)c1ccccc1)OCc1ccccc1,11*,HuH7 TTR inh=-23;TTR up confirm=-1
COc1ccc(CCC(=O)OCC(=O)NC(=O)c2ccc(Cl)cc2)cc1,-1,
Cn1cnnc1SCc1ccc(C(=O)NN)cc1,-1,
CCOC(=O)[C@@]12CCC3=C1N(CCC3)C(=O)[C@H](CC(=O)NCC1CCCCC1)C2,2,
COc1ccc(-n2cc(COC(=O)NCCc3ccccc3)nn2)cc1,11*,HuH7 TTR inh=-8;TTR up confirm=-1
CC(C)CNC(=O)CSc1nnc2ccccn12,11*,HuH7 TTR inh=-4;TTR up confirm=12*
